# Molecular target: PITPNM3
# Experiment: pooled miR-30 sensor sort-seq; sequence = guide strand
# Details: shRNA
# Further: reference of the scale not given here.
row,Sequence,sensor-assay potency score (higher = more potent)
1,TTCAGCAGCAATCACATCATTG,-1.64
2,TTCAGGTGAGAGACAAGCGAGA,-0.748
3,TTTGATGAAGCACTCCTGCATG,-0.502
4,TAGACAGAGATGTCCTTCGTGG,-0.052

# Molecular target: PKD2L1
# Experiment: as above
# Details: shRNA
row,Sequence,sensor-assay potency score (higher = more potent)
1,TTGACTGTGCGGATTTGCCAGG,-0.754
2,TTGAATATCTTGATCCAGGCGA,0.38
3,TTGTTGTACTGTGTCTGCCAGA,-0.963
4,TACTTGAATATCTTGATCCAGG,-0.611
5,TAGTAATAAGCACTGGAGCTTG,-0.791
6,TAGTAGAAGATGAAGACGCAGA,-0.533
7,TTCAAAGATCTCTGAATCCTGA,0.0945
8,TTCATCTTCAGGCTTCTTGGGT,-0.0602
9,TTGTTGAAGCTGATGTACTTGA,-0.253

# Molecular target: PKIA
# Experiment: as above
# Details: shRNA
row,Sequence,sensor-assay potency score (higher = more potent)
1,TTTACTGGGTGAACACTTGAGC,-0.0975
2,TAGAACTTCGTTGTGCATCTTC,0.489
3,TCATCATCTAGGTCGGAGCTAC,-0.746
4,ATCTTCTTCACCTTCTGTCTTG,-0.736
5,TAACATGATAATGAGCAGGTTC,0.186
6,TCTTGTTGATATCAAGACCTGC,-0.396
7,TTGTTCTGTAGAACTTCGTTGT,0.279
8,TTCAAGGCTAATTCATTGCTGT,0.0225
9,TTTGTTCTGTAGAACTTCGTTG,0.16
10,TACAGGAAGAATCATCATCTAG,-0.916
11,TATTGCATTTCTTCTACCTGTT,0.0658
12,TTTAACATGATAATGAGCAGGT,0.937

# Molecular target: PKIG
# Experiment: as above
# Details: shRNA
row,Sequence,sensor-assay potency score (higher = more potent)
1,TTCCTCACGCTCACAGCCTCTG,-0.203
2,TTGCCAGCTTCCTTGTCTGGGG,-0.658
3,TGTCCGGTCACAGGAGATGAAG,-2.03
4,TCAGGGACCGCATTCCGACGGC,-0.897
5,TTGATTGTCAGCTCTCTCCATA,-0.293
6,TAGGTGTCACTTATCCTGGTGG,-0.436
7,ATGTCAGGGACCGCATTCCGAC,-1.85
8,TTACAGTGTCTTGAAAGTGTAC,-0.626
9,TAACATCTTGTGGTTACAGTGT,-0.118
10,TCGAGTGCCAGCTCGCCCATGT,-1.07
11,TGGGGCGCTTCCCTCCACCTGT,-1.57
12,TCACAGCCTCTGAGTCTCCCTG,-1.09

# Molecular target: PKLR
# Experiment: as above
# Details: shRNA
row,Sequence,sensor-assay potency score (higher = more potent)
1,TAGATGACAGTTATAGTCTCAG,-0.0862
2,TCGCTTGTCTCTGCCCTCGTTG,-1.2
3,TAGCTCCTCAAACAGCTGCCGG,-1.23

# Source: the OligoGym collection
